ELG1 genotox = genotoxicity induction in ELG1-luciferase HEK293T cells; HEK293T ELG1-luciferase reporter, luminescence, 16 h; Potency, µM (doses to about 46 µM), inactives show at the top dose activity change, positive = activation, actives largely listed as activators; hit rate 1.3% among 330,000; note: % of control where 0% means no effect; nearly all actives have a fitted effect of over 60% in size
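Genotoxicity was scored as increased ELG1-luciferase reporter signal, measured by ONE-Glo luminescence (30 min, room temperature). Compound or vehicle exposure of the HEK293T reporter cells lasted 16 hr at 37°C.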
SMN2 splice enh = enhancers of SMN2 splice variant expression; Potency, µM (doses to about 46.1 µM), for the others: top-dose activity change, positive = activation, actives largely listed as activators; hit rate 2.8% among 210,000; HEK293 SMN2-luciferase splicing reporter, luminescence, 30-36 h; note: % of control where 0% means no effect; nearly all actives have a fitted effect of over 55% in size
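HEK293 cells carry an SMN2 […]–luciferase reporter in which exon 7 inclusion puts luciferase in frame. Cells were plated 10-12 h before compound addition, then incubated 30-36 h at 37C. ONE-Glo luminescence was read; sodium butyrate at 4.5 mM final served as control.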
FLuc modulator = counter-screen for miR-21 project: firefly luciferase inhibitors or activators; P08659; purified FLuc, Km substrates, luminescence inhibition; Potency, µM (series often up to 57.5 µM), for the others: top-dose activity change, negative = inhibition, hits mostly inhibitors; hit rate 6.9% among 360,000; AID 588342;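 note: plate controls were vehicle for no effect and reference inhibitor for full effect; nearly all actives have a fitted effect of over 55% in size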
Target sequence (P08659 whole entry, looked up): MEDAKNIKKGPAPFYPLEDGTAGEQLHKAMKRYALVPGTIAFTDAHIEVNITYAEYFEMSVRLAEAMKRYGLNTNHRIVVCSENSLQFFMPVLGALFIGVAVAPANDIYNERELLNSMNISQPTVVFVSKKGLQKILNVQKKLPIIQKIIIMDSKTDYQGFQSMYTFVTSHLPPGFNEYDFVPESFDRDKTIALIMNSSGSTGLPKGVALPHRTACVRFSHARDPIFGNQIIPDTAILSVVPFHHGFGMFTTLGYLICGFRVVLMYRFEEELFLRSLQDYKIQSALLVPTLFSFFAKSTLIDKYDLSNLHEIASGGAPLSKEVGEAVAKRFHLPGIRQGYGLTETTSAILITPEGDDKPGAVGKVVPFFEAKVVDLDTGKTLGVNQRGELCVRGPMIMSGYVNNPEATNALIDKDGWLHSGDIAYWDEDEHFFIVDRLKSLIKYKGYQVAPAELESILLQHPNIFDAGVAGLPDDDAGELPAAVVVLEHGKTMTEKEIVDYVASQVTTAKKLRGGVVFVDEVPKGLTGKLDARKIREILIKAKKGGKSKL
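Purified P. pyralis luciferase (10nM final) with 10uM D-luciferin and 10uM ATP (Km levels) in 50mM Tris acetate pH 7.5, 10mM Mg acetate, 0.01% Tween-20, 0.05% BSA; qHTS 6-point titration, ~60 µM downward; luminescence read.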
NPC1 prom act = activators of NPC1 promoter; Huh7 NPC1 promoter luciferase reporter, 24 h; Potency, µM (highest dose often 9.22 µM), for the others: at the highest dose activation, actives largely listed as activators; hit rate 2.4% among 320,000; AID 485313; note: % of control where 0% means no effect; nearly all actives have a fitted effect of over 60% in size
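Stably transfected Huh7 (NPC1 promoter→luciferase), 1500 cells/well in Opti-MEM + 10% FBS, 2 h settle, then compound 24 h at 37 °C. Luminescence after 10 min with Amplite reagent.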
Rab9 prom act = activates the Rab9 promoter. Huh7 Rab9 promoter-luciferase reporter, luminescence, 24 h. Potency, µM (titrated, usually from 9.22 µM), for the others: top-dose activation, negative = inhibition, actives largely listed as activators. hit rate 2.8% among 320,000. AID 485297; note: % of control where 0% means no effect; nearly all actives have a fitted effect of over 60% in size
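Stable Rab9-luc Huh7, 1500 cells/well, 2 h settle; cmpd in DMSO, 24 h, 37 °C/5% CO2; luciferase reagent 10 min RT; luminescence.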
KinaseGlo FLuc = blocks Kinase-Glo luciferase, a counter-screen artifact; Kinase-Glo luciferase, ATP luminescence, 8 min; Potency, µM (highest dose often 38.3 µM), without a hit: at the top dose activity change, negative = inhibition, hits mostly inhibitors; hit rate 0.28% among 200,000; note: % is set by controls: 0 for no effect and ±100 for the full control effect; nearly all actives have a fitted effect of over 60% in size
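Compound is pinned into ATP-containing buffer (10 uM ATP, imidazole pH 7.2, 7 mM MgCl2). Kinase-Glo luciferase reagent is then added. Light output is recorded following an 8-min room-temperature incubation.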
Active calls of the source: *; ? = inconclusive; / = no result shown; [ ] = another dose, or the depositor's remark. Only some compounds are listed: those with a hit (about 7.5% of all), similar ones and a draw of the others. Calls come from the whole dose curve; as a rule, active = well fitted curve in the direction sought with a large enough effect; inconclusive = small, poorly fitted or top-dose-only effect, or another doubt; inactive = no such curve, though single readings can be large; an effect the other way counts as inactive or inconclusive. Potency is the fitted concentration of half-maximal effect.

SMILES	ELG1 genotox	SMN2 splice enh	FLuc modulator	NPC1 prom act	Rab9 prom act	KinaseGlo FLuc
CN(c1ccccc1)c1nc(N)c([N+](=O)[O-])c(NCCO)n1	11%	/	-7%	2%	0%	/
CCOC(=O)N1CCN(C(=O)c2nc3ccccc3s2)CC1	?	?	19µM*	16%	13%	-2%
COc1ccc(N2C(=O)c3ccccc3C2=O)cc1	5%	11%	?	0%	0%	-5%
CCN(CC(=O)Nc1c(F)cccc1F)C(=O)c1cccnc1Sc1ccccc1	0%	/	11%	-1%	-4%	/
CCOc1ccc(CNC(=O)C2CCN(C(=O)c3sccc3-n3cccc3)CC2)cc1	/	2%	3%	/	/	/
CC(C)(CNC(=O)c1ccc(-c2ccccc2Cl)o1)N1CCOCC1	13µM*	/	?	?	?	/
O=C1C2C3C=CC(C3)C2C(=O)N1/N=C/c1ccc(-c2ccccc2[N+](=O)[O-])o1 (stereo unspecified)	3%	?	19µM*	17%	24%	-3%
COc1ccc(Nc2nnc(SCC(=O)NC3CC3)s2)cc1	5%	/	19µM*	-4%	-3%	/
Cn1c(N/N=C/c2ccccc2)nc2sc3c(c2c1=O)CCC3	1%	-26%	15µM*	1%	-2%	-6%
COc1ccc(OC)c(/C=C2/Sc3ccccc3C2=O)c1	15%	/	9.5µM*	1%	1%	-10%
CC(c1ccccc1)c1nnc(N)s1 (stereo unspecified)	0%	/	-3%	-3%	7%	-1%
COc1cccc(/C=N/Nc2ncnc3c2[nH]c2ccc(C)cc23)c1OC	8%	/	1.5µM*	17%	24%	/
CC1CN(C(=O)c2ccc(COc3ccc4ccccc4c3)o2)CC(C)O1 (stereo unspecified)	11%	/	17µM*	22%	?	-1%
COc1ccc(OCCSc2nc3nc(C)cc(C)n3n2)cc1	2%	-3%	-7%	-2%	-3%	-2%
COC(=O)Cc1[nH]n(-c2nc3ccccc3s2)c(=O)c1C(C)=Nc1ccc(Cl)cc1	2%	/	12µM*	-44%	-58%	/
CCc1ccccc1N1CC(c2nc3ccccc3n2CCC2CCCCC2)CC1=O (stereo unspecified)	/	-14%	-13%	/	/	/
On1c(-c2ccc(Cl)cc2)nc2ccccc21	10%	-27%	19µM*	?	?	?
COc1ccc(NC(=O)c2cc(-c3ccccc3Cl)no2)cc1	8%	-9%	9.5µM*	1%	-3%	-1%
O=C(c1ccc2c3n(nc2c1)-c1ccc(Cl)cc1CO3)N1CCOCC1	18µM*	/	9.5µM*	2µM*	?	/
Cc1cc(N2CCN(C)CC2)nc2ccc(NC(=O)c3ccc(Br)o3)cc12	3%	-2%	15µM*	?	22%	-6%
COc1ccc(-n2nc3ccc(NC(=O)c4ccc(C#N)cc4F)cc3n2)cc1Cl	/	8%	-2%	/	/	/
c1ccc2oc(C3=NNC(=NC4CC4)SC3)cc2c1	?	1µM*	0.76µM*	0.28µM*	0.32µM*	?
COc1ccc(S(=O)(=O)NCC(c2ccco2)S(=O)(=O)c2cccs2)cc1OC (stereo unspecified)	/	/	1%	/	/	/
COc1ccc2cc(C3OCCO3)c(Cl)nc2c1	?	/	12µM*	2.5µM*	2.5µM*	-13%
Oc1cc(O)cc(/C=C/c2ccc(O)c(O)c2)c1	5.2µM*	32µM*	9.5µM*	?	-34%[46.1 µM]	?
COc1ccc(C(=O)O/N=C(\N)c2ccc(OC)c(OC)c2)c(OC)c1	?	/	?	24%	24%	/
CCCC/C=C/C(NC(=O)c1ccco1)c1ccccc1 (stereo unspecified)	/	-26%	/	/	/	-11%
C(=C\c1nc2ccccc2[nH]1)/c1ccccc1	?	0.28µM*	0.3µM*	0.18µM*	0.4µM*	3.5µM*
Cc1cccc(Cc2c(C)nc3nc(SCc4ccccc4C)nn3c2C)c1	/	/	-4%	/	/	/
CC(C)(C)c1ccc(C(=O)N2CCCN(C(=O)c3ccc(C(C)(C)C)cc3)CC2)cc1	-7%	-38%	-8%	-2%	-8%	1%

Screens (PubChem)
